Structures can show the parent of a compound that is named as a salt.
system: HEPG2; assay: Euclidean distance of Cell Painting phenotypic profile (signed KS, 77 features) to DMSO centroid (dimensionless distance); 5 or 10 uM (library dependent); higher = stronger phenotypic change vs DMSO (phenoactivity); details: 48 h
In short: (§1)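 Five cancer lines, together with a healthy fibroblast line, received library compounds for 48 h at a library-dependent 10 or 5 uM and 0.1% DMSO final. Harmony then derived 77 features from confocal 20X images (9 fields/well) of the stained cells, scoring each as a signed Kolmogorov-Smirnov statistic against same-plate vehicle wells. After plate-position correction, correlation weighting and replicate averaging at the top dose, phenoactivity was taken as each profile's Euclidean distance to the median vehicle profile.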

Point of comparison: `CN1CC2c3ccccc3Oc3ccc(Cl)cc3C2C1` (configuration not stated) [Asenapine], Euclidean distance 1.03. Against it:
- Oc1c(Cl)cc(Cl)c(Cl)c1Cc1c(O)c(Cl)cc(Cl)c1Cl [Hexachlorophene] — higher, 2.53
- COc1cc2c(N3CCN(C(=O)Nc4ccc(OC(C)C)cc4)CC3)ncnc2cc1OCCCN1CCCCC1 [Tandutinib (MLN518)] — higher, 1.52
- CCOC(=O)[C@H](CCc1ccccc1)N[C@@H](C)C(=O)N1[C@H](C(=O)O)C[C@@H]2CCC[C@@H]21 [Ramipril] — higher, 1.89
- NC1(Cc2ccc(Cl)cc2)CCN(c2ncnc3[nH]ccc23)CC1 — higher, 1.17
- O=C(O)c1ccc2c(c1)nc(Nc1cccc(Cl)c1)c1ccncc12 [CX-4945 (Silmitasertib)] — higher, 1.4
- CC(C)CN(C[C@@H](O)[C@H](Cc1ccccc1)NC(=O)O[C@H]1CCOC1)S(=O)(=O)c1ccc(N)cc1 [Amprenavir] — higher, 1.26
- CC(C)C[C@H](NC(=O)CNC(=O)[C@H](Cc1ccc(O)cc1)NC(=O)[C@H](CO)NC(=O)[C@H](Cc1c[nH]c2ccccc12)NC(=O)[C@H](Cc1cnc[nH]1)NC(=O)[C@@H]1CCC(=O)N1)C(=O)N[C@@H](CCCNC(=N)N)C(=O)N1CCC[C@H]1C(=O)NCC(N)=O [Gonadorelin Acetate] — lower, 0.828
- CNCC[C@H](Oc1cccc2ccccc12)c1cccs1 [Duloxetine HCl] — higher, 2.34
- CCOC(=O)c1ccc(OC(=O)CCCCCNC(=N)N)cc1 [Gabexate Mesylate] — higher, 1.58
- O=C(O)c1cn(-c2ccc(F)cc2)c2cc(N3CCNCC3)c(F)cc2c1=O [Sarafloxacin HCl] — lower, 0.601
- COc1ccccc1OCC(O)CO (configuration not stated) [Guaifenesin] — higher, 1.99
- COc1ccc(C2CNC(=O)C2)cc1OC1CCCC1 (configuration not stated) [Rolipram] — higher, 1.13

system: OVCAR4; assay: as above; details: 48 h
In short: as §1

Point of comparison: `CCCCOc1nc(N)c2c(n1)N(Cc1cccc(CN3CCCC3)c1)CC(=O)N2`, Euclidean distance 1. Against it:
- COCCCN1CCC(NC(=O)c2cc(Cl)c(N)c3c2OCC3)CC1 [Prucalopride Succinat] — lower, 0.827
- OC[C@H]1O[C@@H](Oc2cc(O)cc(/C=C/c3ccc(O)cc3)c2)[C@H](O)[C@@H](O)[C@@H]1O [Polydatin] — higher, 1.3
- C[N+](C)(C)NCCC(=O)[O-] [Mildronate] — lower, 0.82
- CN[C@@H]1[C@H](O)[C@H](NC)[C@H]2O[C@@]3(O)C(=O)C[C@@H](C)O[C@H]3O[C@@H]2[C@H]1O [Spectinomycin HCl] — higher, 1.02
- Cn1cnc2c(F)c(Nc3ccc(Br)cc3F)c(C(=O)NOCCO)cc21 — higher, 1.91
- C/C(=N\NC(=S)N1CCC1)c1ccccn1 — higher, 4.89
- CN1CCc2cc3c(cc2C(=O)Cc2ccc4c(c2C1)OCO4)OCO3 [Protopine] — higher, 1.68
- O=C(O)CCCc1cc2cc(Cl)ccc2n1S(=O)(=O)c1ccc2ncsc2c1 [Lanifibranor(IVA-337)] — higher, 1.53
- Nc1ncccc1-c1nc2ccc(-c3ccccc3)nc2n1-c1ccc(C2(N)CCC2)cc1 [Miransertib (ARQ 092) HCl] — higher, 3.46
- CCC[C@@H]1C[C@@H](C(=O)N[C@@H]([C@H]2O[C@H](SC)[C@H](O)[C@@H](O)[C@H]2O)[C@@H](C)O)N(C)C1 [Lincomycin HCl] — higher, 1.31
- c1ccc(-c2nn3c(c2-c2ccnc4cc(OCCN5CCOCC5)ccc24)CCC3)nc1 — lower, 0.876
- Cc1c(-c2ccnn2C)cc(C(=O)NCc2ccc(S(C)(=O)=O)cn2)c(=O)n1-c1cccc(C(F)(F)F)c1 [Alvelestat (AZD9668)] — lower, 0.81
- CCCCC(=O)N(Cc1ccc(-c2ccccc2-c2nnn[nH]2)cc1)[C@H](C(=O)O)C(C)C [Valsartan] — lower, 0.776
- CN1C(C(=O)Nc2ccccn2)=C(O)c2sc(Cl)cc2S1(=O)=O [Lornoxicam] — lower, 0.799
- O=C(O)Cn1nnc(-c2cc(N3CCC(Oc4cc(F)ccc4Br)CC3)no2)n1 — lower, 0.751
- CC[N+](C)(C)c1cccc(O)c1 [Edrophonium chloride] — lower, 0.943
- N=C1CCCN1Cc1[nH]c(=O)[nH]c(=O)c1Cl.O=c1[nH]c(=O)n([C@H]2C[C@H](O)[C@@H](CO)O2)cc1C(F)(F)F — higher, 3.04
- NC(CO)C(=O)NNCc1ccc(O)c(O)c1O (configuration not stated) [Benserazide HCl] — higher, 1.39
- O=C(/C=C/c1ccc(O)cc1)c1ccc(O)cc1O [Isoliquiritigenin] — lower, 0.885
- O=C1C(O)=C([C@H]2CC[C@H](c3ccc(Cl)cc3)CC2)C(=O)c2ccccc21 [Atovaquone] — higher, 1.08
- C=CCc1ccccc1OCC(O)CNC(C)C (configuration not stated) [Alprenolol hydrochloride] — higher, 1.07
- CCN1CCCC1CNC(=O)c1cc(S(=O)(=O)CC)c(N)cc1OC (configuration not stated) [Amisulpride] — higher, 1.01
- C#C[C@]1(O)CC[C@H]2[C@@H]3CCC4=CC(=O)CC[C@@H]4[C@H]3CC[C@@]21C [Norethindrone] — higher, 1.29
- N#C/C(=C\c1ccc(O)c(O)c1)C(=O)NCc1ccccc1 [AG-490 (Tyrphostin B42)] — lower, 0.729
- CN1CCc2c(c3ccccc3n2Cc2ccc(C(=O)NO)cc2)C1 [Tubastatin A HCl] — lower, 0.657
- Oc1c(Cl)cc(Cl)c(Cl)c1Cc1c(O)c(Cl)cc(Cl)c1Cl [Hexachlorophene] — higher, 1.64
- CN1CC2c3ccccc3Oc3ccc(Cl)cc3C2C1 (configuration not stated) [Asenapine] — lower, 0.94
- COc1cc2c(N3CCN(C(=O)Nc4ccc(OC(C)C)cc4)CC3)ncnc2cc1OCCCN1CCCCC1 [Tandutinib (MLN518)] — higher, 1.12
- CCOC(=O)[C@H](CCc1ccccc1)N[C@@H](C)C(=O)N1[C@H](C(=O)O)C[C@@H]2CCC[C@@H]21 [Ramipril] — higher, 1.21
- NC1(Cc2ccc(Cl)cc2)CCN(c2ncnc3[nH]ccc23)CC1 — higher, 1.39
- O=C(O)c1ccc2c(c1)nc(Nc1cccc(Cl)c1)c1ccncc12 [CX-4945 (Silmitasertib)] — higher, 1.25
- CC(C)CN(C[C@@H](O)[C@H](Cc1ccccc1)NC(=O)O[C@H]1CCOC1)S(=O)(=O)c1ccc(N)cc1 [Amprenavir] — higher, 1.6
- CC(C)C[C@H](NC(=O)CNC(=O)[C@H](Cc1ccc(O)cc1)NC(=O)[C@H](CO)NC(=O)[C@H](Cc1c[nH]c2ccccc12)NC(=O)[C@H](Cc1cnc[nH]1)NC(=O)[C@@H]1CCC(=O)N1)C(=O)N[C@@H](CCCNC(=N)N)C(=O)N1CCC[C@H]1C(=O)NCC(N)=O [Gonadorelin Acetate] — higher, 1.22
- CNCC[C@H](Oc1cccc2ccccc12)c1cccs1 [Duloxetine HCl] — higher, 1.46
- CCOC(=O)c1ccc(OC(=O)CCCCCNC(=N)N)cc1 [Gabexate Mesylate] — higher, 1.68
- O=C(O)c1cn(-c2ccc(F)cc2)c2cc(N3CCNCC3)c(F)cc2c1=O [Sarafloxacin HCl] — lower, 0.719
- COc1ccccc1OCC(O)CO (configuration not stated) [Guaifenesin] — higher, 1.31
- COc1ccc(C2CNC(=O)C2)cc1OC1CCCC1 (configuration not stated) [Rolipram] — higher, 1.44

Reference: the supplement of paper PMC10127200
